High-throughput results from PubChem.
DAX1 inh-1 = DAX1 (NR0B1) inhibition, primary screen. HEK293T StAR-luciferase reporter, SF-1/DAX-1 repression relief. inhibition, % at 6.8 µM. 1.1% of 370,000 active;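 active = inhibition above the mean over all tested compounds plus 3 SD, cut at about 3.6% in these data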;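 note: 0% = DAX-1 cells with DMSO and 100% = cells lacking DAX-1 with DMSO; higher inhibition means more luminescence from relief of DAX-1 repression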
ssDAF-12 act = activators of S. stercoralis DAF-12 nuclear receptor. HEK293 ssDAF-12/GRIP1 lit1-tk-luc reporter, luminescence; % of 3 µM dafachronic acid response. activation, % at 6.8 µM. 1% of 370,000 active;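 active = activation above the mean over all tested compounds plus 3 SD, cut at about 0.9% in these data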;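 note: 0% = DMSO-only wells and 100% = 3 µM delta7-dafachronic acid wells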
hcDAF12 agonist = activators of H. contortus DAF-12 nuclear receptor. 1.4% of 370,000 active. AID 652067. HEK293 hcDAF-12 lit1-tk-luc reporter, luminescence; 0% DMSO, 100% Δ7-dafachronic acid. activation, % at 6.8 µM;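 active = activation above the mean of all tested compounds plus 3 SD, cut at about 5.5% in these data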;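 note: 100% = response to 3 µM Δ7-dafachronic acid high control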
AHR act = human AHR activation; AHR-responsive luciferase reporter cells, luminescence; activation, % at 5 µM; 2.5% of 320,000 active; AID 2796; in the data active = activation above about 47%;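 note: 0% = vehicle wells and 100% = reference agonist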
hgDAF12 agonist = agonists of H. glycines DAF-12 nuclear receptor. activation, % at 6.8 µM. AID 687014. HEK293 GAL4-hgDAF12 UAS-luciferase reporter, agonist luminescence; normalized to butyrate control. 1.8% of 370,000 active;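 active = activation above a cutoff set at the mean of all screened compounds plus 3 SD, cut at about 10% in these data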;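 note: 0% = DMSO wells and 100% = sodium butyrate wells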
DAX1 inh-2 = inhibitors of human orphan nuclear receptor DAX1 (NR0B1) | inhibition, % at 6.75 µM | 0.99% of 340,000 active | HEK293 Gal4-DAX1 luciferase reporter, luminescence | P51843;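 active = inhibition above the mean over all tested compounds plus 3 SD, cut at about 4.2% in these data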;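 note: 0% = DAX1-transfected cells with DMSO and 100% = empty-vector control cells with DMSO; inhibition shows as a rise in luminescence from relieved DAX1 repression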
hgDAF12 conf = hgDAF-12 agonism, confirmation assay; shares compounds with hgDAF12 agonist; HEK293 GAL4-hgDAF12 luciferase reporter, agonist mode; percent of butyrate response; activation, % at 6.8 µM; 80% of 3,300 active;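 active = mean activation over triplicate wells above the hit cutoff derived from the earlier primary screen, cut at about 11% in these data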;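 note: 0% = DMSO low control and 100% = 2 mM sodium butyrate high control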
LXR ag 2 = counter-screen for DAF-12 agonists: agonists of human LXR-beta; shares compounds with hgDAF12 agonist; HEK293 Gal4-LXR luciferase reporter, 24 h; activation, % at 6.8 µM; AID 743051; 3,300 tested, under 10 active;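 active = mean activation of the triplicate above a set limit carried over from the primary screen, none filed active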
Target sequence (P55055 whole entry, looked up, the tested form may be a part): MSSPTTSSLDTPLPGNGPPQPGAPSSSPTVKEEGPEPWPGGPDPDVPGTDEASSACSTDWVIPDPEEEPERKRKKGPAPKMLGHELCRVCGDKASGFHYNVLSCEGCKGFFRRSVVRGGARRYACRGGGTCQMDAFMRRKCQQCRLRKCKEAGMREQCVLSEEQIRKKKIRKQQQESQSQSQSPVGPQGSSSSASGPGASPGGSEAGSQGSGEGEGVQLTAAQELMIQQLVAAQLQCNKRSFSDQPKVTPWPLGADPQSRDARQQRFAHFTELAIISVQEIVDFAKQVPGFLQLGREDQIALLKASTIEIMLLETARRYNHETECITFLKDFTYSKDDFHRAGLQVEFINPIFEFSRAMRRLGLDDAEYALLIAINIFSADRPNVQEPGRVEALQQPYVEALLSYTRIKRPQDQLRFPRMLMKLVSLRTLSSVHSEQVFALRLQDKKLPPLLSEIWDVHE
The depositor's hits bear a star; . = no result given. An excerpt weighted towards active compounds, which were near 5.7% of everything screened.

SMILES	DAX1 inh-1	ssDAF-12 act	hcDAF12 agonist	AHR act	hgDAF12 agonist	DAX1 inh-2	hgDAF12 conf	LXR ag 2
COc1ccc(N(CC(=O)NCc2ccc(F)cc2)C(=O)c2snc(C(N)=O)c2N)cc1OC	0	-1	-3	1	-1	-2	.	.
O=C(Nc1cccc(Cl)c1)c1ccc(OC(=S)N2CCOCC2)cc1	1	-1	1	1	19*	-2	7	0
CCC(=O)Nc1cccc(NC(=S)NC(=O)c2ccc(C)cc2)c1	3.8*	-1	3	24	14*	4.8*	16*	1
Cc1nn2cc(-c3ccc(Cl)cc3)nc2s1	3.9*	0	5	6	14*	2	16*	1
COC(=O)C1=C(C)N(Cc2cccc(C(F)(F)F)c2)C(=NCC2CC2)NC1c1ccccc1 (stereo not drawn)	1	-1	0	.	-1	.	.	.
Cc1cc(NO)nc(-c2ccc(Br)cc2)n1	0	0	4	31	13*	2	19*	1
CSc1ccccc1OCc1cc(C(=O)N2CCc3[nH]cnc3C2c2ccccn2)no1 (stereo not drawn)	0	-1	-2	1	-2	-1	.	.
O=c1cc(-c2ccc(O)cc2)oc2cc(O)cc(O)c12	3.8*	-1	0	10	18*	2	10	1
CCCNC(=O)c1noc2c1CCc1cc(OC)ccc1-2	3.8*	-1	2	-3	16*	3	13*	1
CC(=Nc1ccc(C)cc1C)c1sc2ccccc2c1O	4.2*	1.9*	5.7*	6	21*	5.8*	24*	1
CC1=C/C(=N\NC(=O)c2cccs2)CC(C)(C)C1	1	0	4	8	17*	0	1	0
O=C(Nc1cccc(-c2cnc3ccccc3n2)c1)c1ccco1	0	-1	-1	10	1	0	.	.
N#Cc1ccccc1OCC(=O)OCC(=O)NC1CCCCC1	2	-1	2	.	4	0	.	.
C[C@H](CO)N1C[C@H](C)[C@H](CN(C)C(=O)Nc2ccc3c(c2)OCO3)OCc2cnnn2CCCC1=O	-1	-1	1	.	0	.	.	.
CC(C)(C)OC(=O)N1CCC(C(=O)Nc2cccc(C(=O)NCCCCc3ccccc3)c2)CC1	-1	-1	-1	.	2	2	.	.
Cc1ccc(-c2nc3ccc(Cl)cc3n2OC(C)C(=O)O)cc1 (stereo not drawn)	3	0	4	6	23*	2	13*	1
Cc1ccc2nc(NC(=O)c3ccc(Br)o3)sc2c1	2	1	6.3*	16	15*	4	17*	1
C/C(=N\Nc1nccnc1Cl)c1ccc(Br)cc1	2	0	5.8*	.	17*	1	6	0
O=c1[nH]c2ccccc2nc1/C=C/c1ccc(F)cc1	2	-1	4	74*	16*	2	11*	0
O=C(O)C(Cc1c[nH]c2ccccc12)NS(=O)(=O)c1ccc2ccccc2c1 (stereo not drawn)	0	0	4	12	1	1	.	.
CCOC(=O)c1c(C)oc2c1c(C(c1ccncc1)N1CCOCC1)c(O)c1ccccc12 (stereo not drawn)	0	0	0	10	3	.	.	.
CCOc1cccc(C(=O)NC(=S)Nc2ccccc2)c1	2	0	3	13	19*	3	16*	0
CC(=O)C1=C(C)N(Cc2ccc(Br)cc2)C(=S)NC1c1cccc(Cl)c1 (stereo not drawn)	-1	-1	-1	.	2	.	.	.
O=C(NCc1ccccc1)[C@@H]1CCCN1C(=O)[C@H]1CCCN1C(=O)c1ccccc1C(F)(F)F	0	-1	1	.	-2	.	.	.
Cc1ccc(C(=O)N(CCc2ccccc2)Cc2ccccc2)cc1S(=O)(=O)N1CCCCC1	-3	-1	-2	1	-2	0	.	.
SMILES	DAX1 inh-1	ssDAF-12 act	hcDAF12 agonist	AHR act	hgDAF12 agonist	DAX1 inh-2	hgDAF12 conf	LXR ag 2
c1ccc(-c2ccc(-n3ccnc3)cc2)cc1	0	-2	-1	19	4	1	.	.
O=C(Nc1ccc(NC(=O)C2CC2)cn1)c1ccccc1	3	0	5	5	16*	0	13*	1
O=C(CCCN1CCOCC1)c1ccc2c(c1)OCCO2	3	0	3	5	17*	1	14*	0
O=C(NCCc1cccc(F)c1)c1cc2ccccn2n1	3	0	1	.	14*	.	12*	0
CC1=C(C(=O)NC(C)c2ccccc2)C2(CCC(C)CC2)OC1=O (stereo not drawn)	0	-1	-2	6	-5	0	.	.
O=C(Nc1nc(=O)c2ccccc2s1)c1ccccc1	2	0	5	7	9	1	.	.
CC1CCc2c(sc(NC(=O)C3CCCO3)c2C#N)C1 (stereo not drawn)	3	-1	1	-1	20*	2	10*	1
CC(C)c1nc2sc3c(SCC(N)=O)ncnc3c2c2c1CCC2	0	-2	0	2	1	1	.	.
COc1ccc(-c2cc(C(=O)NCc3ccccc3)no2)cc1OC	-1	-1	-2	-4	20*	0	-2	0
O=c1[nH]c(CSc2ccccn2)nc2ccccc12	3.6*	0	2	18	18*	1	14*	1
Cc1ccc2c(Cl)c(C(=O)Nc3cccnc3)sc2c1	3	-1	2	14	20*	3	18*	1
COc1ccc(CSc2nc3ccccc3c(=O)n2CCCN2CCOCC2)cc1F	-1	-1	-2	-3	1	0	.	.
COC(=O)c1cccc(NC(=O)c2onc3c2CCCC3)c1	3.8*	1	6.0*	-7	17*	1	18*	1
Cc1ccc2nc(-c3ccc(NC(=O)CSc4nnc(Cc5cccs5)n4C)cc3)sc2c1	2	0	4	.	13*	.	16*	1
COc1cc(C2C(C(C)=O)=C(O)C(=O)N2CCc2c[nH]c3ccccc23)ccc1O (stereo not drawn)	1	0	0	5	2	2	.	.
Cc1cc(C)c(S(=O)(=O)/N=C2/C=C(SCC(=O)O)C(=O)c3ccccc32)cc1C	.	.	.	.	.	2	.	.
O=[N+]([O-])c1ccc2nc(-c3ccccc3)[nH]c2c1	4.0*	0	5	45	20*	2	18*	1
COc1ccc(NC(=O)c2ccc(OC(F)F)cc2)cc1Cl	3.7*	1.4*	5	26	17*	1	12*	0
